{"source": "PubChem BioAssay (EPA / NIEHS)", "note": "Activity calls are given as the source filed them. How the source made its calls: active means hit-call score of the fitted dose curve at least 0.9, where 1 is the maximum; inactive means score below 0.9.", "data": [{"read-out": "Glutathione S-transferase M3 (GSTM3), GSTM3 (gene 2947)", "experiment": "LTEA_HepaRG_GSTM3: Life Technologies and Expression Analysis (LTEA) Assay for Glutathione S-transferase M3 (GSTM3) using HepaRG (AID 2283501)", "settings": "mRNA level, 48 h; actives raise or lower the signal", "procedure": "LTEA_HepaRG is a cell based, multiplexed-readout assay that uses HepaRG, a human liver cell line, with measurements taken at 48 hours after chemical dosing on a 96-well plate.LTEA_HepaRG_GSTM3 is one of 102 assay component(s) measured in the LTEA HepaRG cell culture assay. It is a marker of Oxidative Stress.Data from the assay component LTEA_HepaRG_GSTM3 was analyzed into 1 endpoint. This assay endpoint, LTEA_HepaRG_GSTM3, was analyzed with bidirectional fitting relative to DMSO as the negative control and baseline of activity. Using a type of inducible reporter, measures of mRNA induction for gain or loss-of-signal activity can be used to understand regulation of transcription factor activity. To generalize the intended target to other relatable targets, this assay endpoint is annotated to the transferase intended target family, where the subfamily is alkyl and aryl transferase.\nA total of 1060 chemcials from the ToxCast library were tested in eight-point concentration-response experiments. Cell culture and cytotoxicity assays were conducted at Thermo Fisher Scientific's Custom Services facility (Madison, WI). A single lot of human HepaRG cells (Thermo Fisher Scientific, Frederick, MD) was used for the cell culture experiments. 96-well format collagen type I coated plates of human HepaRG cells were prepared using established methods. Briefly, cryopreserved HepaRG cells were thawed, plated at a density of approximately 100,000 cells/well in HepaRG Thaw, Plate, and General Purpose media (HPRG770, Thermo Fisher Scientific), and incubated for 48 hours. 0.5% DMSO was selected as vehicle control to balance the requisite need of DMSO in HepaRG cultures to maintain differentiation (for example, baseline metabolism, proportions of hepatocytes vs. cholangiocytes), while enabling further hepatic receptor pathway activation (for example, PXR and CAR) in response to chemical exposure. 48 hours after plating, the culture medium was replaced with HepaRG Serum-Free Incudtion Media. Cells were exposed to each test chemical in duplicate and maintained in CO2 incubators for another 48 hours. Chemical plates were thawed to room temperature and 200x concentrations of treatment groups were prepared. 8-point conentration-reponse curves were made with the highest exposure at 100 uM, followed by half-log dilutions, all in 0.5% DMSO. Each test plate contained variouse controls, induction positive controls (1mM phenobarbital), cytotoxicity positive controls ([…] aflatoxin B1), vehicle controls (0.5% DMSO), and total lysis controls (0.5% DMSO). Cell morphology images were taken using an Essen IncuCyte FLR automated microscope, with six 96-well plates imaged in about 24 minutes. Images were captured and exported and JPEG files. Spent culture media was transfered to black-well plates for the LDH assay, and remaining media was sorted at -80 C for later use. Cells were treated with RLT buffer and frozen until shipped for gene expression analysis. Total RNA was isolated from the cell suspension in 75 uL of Buffer RLT (Qiagen, Germantown, MD 20874) by Quintiles/Expression Analysis (Durham, NC) using a custom isolation procedure. Total RNA from each plate well was transferred to a preamplification plate. Fluidigm's 96.96 Dynamic ArrayTM (Fluidigm, Amsterdam, the Netherlands) technology was used for gene expression analyses by quantitative reverse transcription polymerase chain reaction (qRT-PCR, performed by Quintiles/Expression Analysis, Durham, NC)89. Standard TaqManTM Assays (Applied Biosystems/ThermoFisher Scientific, Foster City, CA) were used to assess the expression of 93 genes selected based on their selectivity and sensitivity to important hepatic receptors known to be modulated by environmental chemicals; importance in human hepatocyte functionality; and hepatotoxicity. […]", "values": [{"smiles": "NC(=O)NN=Cc1ccc([N+](=O)[O-])o1", "outcome": "inactive"}, {"smiles": "OC(CCl)CCl", "outcome": "inactive"}, {"smiles": "CCCCCCCC1CCC(=O)O1", "note": "(stereo not given)", "outcome": "inactive"}, {"smiles": "NC(N)=O", "outcome": "inactive"}, {"smiles": "Cc1nc(-c2ccccn2)ncc1C(=O)Nn1cc(C)c2cc(F)ccc21", "outcome": "inactive"}, {"smiles": "CC(C)c1nnc2ccc(-c3ocnc3-c3cc(F)ccc3F)cn12", "outcome": "inactive"}, {"smiles": "CC(=O)c1ccccc1", "outcome": "inactive"}, {"smiles": "OC[C@H]1O[C@@H]2O[C@H]3[C@H](O)[C@@H](O)[C@@H](O[C@H]4[C@H](O)[C@@H](O)[C@@H](O[C@H]5[C@H](O)[C@@H](O)[C@@H](O[C@H]6[C@H](O)[C@@H](O)[C@@H](O[C@H]7[C@H](O)[C@@H](O)[C@@H](O[C@H]1[C@H](O)[C@H]2O)O[C@@H]7CO)O[C@@H]6CO)O[C@@H]5CO)O[C@@H]4CO)O[C@@H]3CO", "outcome": "inactive"}, {"smiles": "COCc1nnc(-c2ccc[n+]([O-])c2)n1-c1c(Cl)c(Cl)cc2[nH]c(=O)c(=O)[nH]c12", "outcome": "inactive"}, {"smiles": "CCn1nc(C)c2c1C(=O)NCC(c1ccc(O)cc1)=N2", "outcome": "inactive"}, {"smiles": "OCc1ccccc1", "outcome": "inactive"}, {"smiles": "OC(Cn1cncn1)(Cn1cncn1)c1ccc(F)cc1F", "outcome": "inactive"}, {"smiles": "O=S(=O)(O)c1ccc(N=Nc2c(O)ccc3cc(S(=O)(=O)O)ccc23)cc1", "outcome": "inactive"}, {"smiles": "CCCCC(CC)C(=O)OCCOCCOCCOC(=O)C(CC)CCCC", "note": "(stereo not given)", "outcome": "inactive"}, {"smiles": "CCCCCCCC/C=C\\CCCCCCCC(=O)OC[C@@H](O)[C@H]1OC[C@H](O)[C@H]1O", "outcome": "inactive"}, {"smiles": "CC(C)C(=O)Nc1ccc([N+](=O)[O-])c(C(F)(F)F)c1", "AC50": "50 µM (active)"}, {"smiles": "CCCCCCCCCCCCCCO", "outcome": "inactive"}, {"smiles": "CCc1cccc(CC)c1N", "outcome": "inactive"}, {"smiles": "CC[C@H](C)C(=O)O[C@H]1C[C@H](O)C=C2C=C[C@H](C)[C@H](CC[C@@H](O)C[C@@H](O)CC(=O)O)[C@H]21", "outcome": "inactive"}, {"smiles": "CCCCOC(=O)c1ccccc1", "outcome": "inactive"}, {"smiles": "O=C(O)c1cccc(C[C@@H]2COc3ccc(OCc4nc5cc(F)ccc5s4)cc3[C@@H]2O)c1", "outcome": "inactive"}, {"smiles": "CCCCCOC(C)=O", "outcome": "inactive"}, {"smiles": "Cn1c(=O)c2[nH]cnc2n(C)c1=O", "outcome": "inactive"}, {"smiles": "CCCC(CCC)C(=O)O", "outcome": "inactive"}, {"smiles": "CC(C)CCCCCCOC(=O)C1CCCCC1C(=O)OCCCCCCC(C)C", "note": "(stereo not given)", "outcome": "inactive"}, {"smiles": "C=CCc1cc(S(=O)(=O)c2ccc(O)c(CC=C)c2)ccc1O", "outcome": "inactive"}, {"smiles": "O=C(O)c1cccc(C(=O)O)c1", "outcome": "inactive"}, {"smiles": "CCCCCCCCCC", "outcome": "inactive"}, {"smiles": "CCCOc1ccc(S(=O)(=O)N2CCN(CC)CC2)cc1-c1nc2c(CC)n(Cc3ccccn3)nc2c(=O)[nH]1", "outcome": "inactive"}, {"smiles": "OCCOCCOCCO", "outcome": "inactive"}, {"smiles": "O=C1CN(N=Cc2ccc([N+](=O)[O-])o2)C(=O)N1", "outcome": "inactive"}, {"smiles": "OCC(CO)(CO)CO", "outcome": "inactive"}, {"smiles": "CCOc1ccc2[nH]cc(C(=O)NCc3ccccc3)c(=O)c2n1", "outcome": "inactive"}, {"smiles": "NNC(=O)c1ccncc1", "outcome": "inactive"}, {"smiles": "CC1(C)C(=O)N(Cl)C(=O)N1Cl", "outcome": "inactive"}, {"smiles": "COS(C)(=O)=O", "outcome": "inactive"}, {"smiles": "Cc1nccn1-c1ccc(Sc2cccc(C3(C(N)=O)CCOCC3)c2)cc1", "AC50": "23.8 µM (active)"}, {"smiles": "CC(C)CC(C)O", "note": "(stereo not given)", "outcome": "inactive"}, {"smiles": "COc1cc(C(C)C)c2c(c1)S(=O)(=O)N(COc1cc(=O)n3cccc(OCCN4CCCCC4)c3n1)C2=O", "outcome": "inactive"}, {"smiles": "C=CN1CCCC1=O", "outcome": "inactive"}]}]}
